Out of some 340,000 compounds screened, about 1,200 (0.35%) were called active. Shown is part of a subset that was picked to be rich in actives. A number with no mark means an inactive call. Cut-off read from the data, not from the text of the source: active = inhibition above about 50% (passing the limit was not always enough); inconclusive = no clear call, values can overlap the other calls; inactive = below about 31%.

The assay can be described thus: blockers of Vif multimerization in cells – imaging, HEK293T, single point, primary screen (AID 602346). As to conditions: Vif self-association by quenched fluorescence, 24 h, at 7.49 µM, active compounds read high.
For `COc1ccc(C2C(C(C)=O)=C(O)C(=O)N2CCc2c[nH]c3ccccc23)cc1` (stereo not given), the inhibition was -11.5%.

`COc1ccc(C(=O)NCc2nnc(SCC(=O)Nc3cccc(OC)c3)o2)cc1`: the inhibition was 19%.

In the case of `CC(C)N(C(=O)[C@H]1C[C@H](CC(=O)NCCC2=CCCCC2)C(=O)N2CCc3c([nH]c4cc(CCC(=O)N(C)C)ccc34)[C@]12C)C(C)C`, the inhibition is 0.666%.

With `N#C/C(=C1\CCCN1)c1nc(-c2ccccc2)cs1`, the inhibition was 61.4% (active).

For the molecule `CC(C)CC1C(=O)N(Cc2cn(Cc3ccco3)nn2)CCS(=O)(=O)N1Cc1ccc(-c2ccc(Cl)c(Cl)c2)cc1` (stereo not given), the inhibition was 0.356%.

Take `CC1(C(=O)NCC2CCOCC2)Cc2c(-c3cccc(C(N)=O)c3)ccnc2O1` (stereo not given): the inhibition is -1.25%.

`Cc1ccc(CCC(=O)Nc2ncc(Cc3cc(Cl)ccc3Cl)s2)o1`: the inhibition is 144% (active).

Regarding `O=C1OCC2=C1C(c1ccc(Cl)cc1)c1cc3c(cc1O2)OCO3` (stereo not given), the inhibition was -11.3%.

In the case of `Cc1ccccc1Cn1c(C)c(C(=O)NCc2cccc(C(F)(F)F)c2)sc1=O`, the inhibition was -7.14%.

For the molecule `O=C(COc1ccccc1Cl)Nc1ccccc1C(=O)NC1CC1`, the inhibition is -13.2%.

Take `COc1ccc(C(=O)N2CCCCC2c2cc(C(=O)Nc3ccccc3)no2)cc1` (stereo not given): the inhibition was 13.8%.

Consider `CC(C)(C)n1nc(Cc2cccc3ccccc23)c(C#N)c1N`, for which the inhibition is 13.5%.

As to `CC(C)OCCCNc1ncnc2c1[nH]c1ccc(F)cc12`, the inhibition was 65.5% (active).

As to `CCOC(=O)c1ccccc1NC(=O)COC(=O)C(Cc1c[nH]c2ccccc12)NC(C)=O` (stereo not given), the inhibition is 1.23%.

Regarding `O=S(=O)(Nc1cccc(-n2cnnn2)c1)c1cnc(Cl)c(Cl)c1`, the inhibition was -0.268%.

`CC(C)C[C@H]1CNC(=S)N1C[C@H]1CCCN1C[C@H](Cc1ccc(O)cc1)N1C[C@H](Cc2ccc(O)cc2)N(CC2CCCCC2)C1=S`: the inhibition was 5.91%.

Regarding `NC(c1csc(NC(=O)Nc2ccccc2Oc2ccccc2)n1)c1ccccc1Cl` (stereo not given), the inhibition is -9.54%.

Turning to `Cc1cccnc1C(NC(=O)C1CCN(Cc2ccc(Cl)c(Cl)c2)CC1)c1ccc(Cl)cc1` (stereo not given), the inhibition is 11.5%.

In the case of `O=C(NCc1cccc(Cl)c1)C1CCN(c2nnc(N3CCCC3=O)s2)CC1`, the inhibition is 3.92%.

As for `CCOc1ccc(CCN2C(=S)N([C@@H](CC(C)C)CN3CCC[C@@H]3CN3C(=S)NC[C@@H]3Cc3ccc(O)cc3)C[C@@H]2CC(C)C)cc1`, the inhibition was 12.9%.

Turning to `O=C(NCc1cccnc1)Nc1cccc(NC(=O)NCc2cccnc2)c1F`, the inhibition was 56% (active).

On to `Cc1ccc(C)c(S(=O)(=O)Nc2cccc(-n3cnnn3)c2)c1`, for which the inhibition was 69.3% (active).

As to `CN(C)c1cccc(NC(=O)c2ccc(-c3ccc(F)c(F)c3)c3ccoc23)c1`, the inhibition was 3.47%.

In the case of `O=C(COc1ccccc1Cl)Nc1ccc(C(=O)c2ccc(C(=O)O)cc2)cc1`, the inhibition is 21.3%.

As for `COCOCCn1cc(CN2CCS(=O)(=O)N(Cc3ccc(-c4ccccc4)cc3)C(CC(C)C)C2=O)nn1` (stereo not given), the inhibition was 15.8%.

Usually inhibition stands for the change of the read-out against control, counted positive when it falls.
